A selection: hits, their analogues and other compounds. The true share with any hit is near 2.4%.
HSP90 refold inh = blocks HSP90-mediated luciferase refolding in reticulocyte lysate. AID 1789. 0.91% of 290,000 active. inhibition, % at 5.6 µM. Rabbit reticulocyte lysate, luciferase refolding luminescence, 3 h;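 active = inhibition above the screen-wide mean plus 3 SD, computed separately per campaign, cut at about 16% in these data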;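 note: inhibitors lower the luminescence because luciferase stays unfolded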
STAT3 inh = inhibitors of IL-6 induced STAT3 signaling; U3A cells, IL-6 STAT3-luciferase reporter, luminescence; host cell line lacks STAT1; inhibition, % at 5.5 µM; 0.89% of 190,000 active;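 active = inhibition above the mean inhibition across all screened compounds plus 3 SD, cut at about 44% in these data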
HSF1 inh = HSF1 inhibition | NIH3T3-HGL HSE-luciferase, MG132-induced, luminescence 8 h; hits give low values | activity change, negative = inhibition, % at 7.5 µM (by protocol) | 0.77% of 300,000 active;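 active = more than half of replicate wells show activity change below -50%, luminescence cut by over half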;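 note: luciferase reports HSF-1 transcriptional activity via heat shock element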
STAT1 blocker = reduces IFN-gamma driven STAT1 reporter signal; NIH 3T3 STAT1-luciferase reporter, luminescence; inhibition, % at 5.5 µM; 0.35% of 200,000 active;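 active = inhibition above a set limit, the mean inhibition across all tested compounds plus 3 SD, cut at about 34% in these data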
C8 TRAIL sens = caspase-8 TRAIL sensitization | NB7+C8 cells + TRAIL, ATPlite viability luminescence | inhibition (viability loss, TRAIL sensitization), % at 10 µM | 1% of 360,000 active | AID 624354;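 active = compounds causing at least 50% loss of cell viability in the single-dose screen, relative to plate controls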
PPC-1+TRAIL kill = compounds killing PPC-1 cancer cells with TRAIL present (potentiator screen, no TRAIL-free arm); PPC-1 cells + TRAIL, ATPLite viability luminescence; 0.41% of 220,000 active; cell killing (% activity), % at 4 µM or 5 µM;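 active = cell killing above 50% in the first pass at 4 µM, then a duplicate retest at 5 µM averaging 50% or more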
Numbers stand for hits; - = inactive; . = no result shown; ! = not active in a repeat.

SMILES	HSP90 refold inh	STAT3 inh	HSF1 inh	STAT1 blocker	C8 TRAIL sens	PPC-1+TRAIL kill
COc1ccc(-c2nc(SCC(=O)Nc3cccc(S(N)(=O)=O)c3)n[nH]2)cc1	.	.	.	.	62	.
N#C/C(=C/c1ccc2c(c1)OCO2)C(=O)Nc1ccc(O)cc1	-	-	-	-	-	-
COC(=O)c1ccccc1NC(=O)c1cc(-c2ccc(O)cc2)on1	-	-	-	-	51.0	-
CCCCCCCCCCCCCCCC[N+](C)(C)CCl	.	.	.	.	90	.
COc1cccc(N(CC(=O)Nc2cccnc2)S(C)(=O)=O)c1	-	-	-81	-	-	-
O=C1CC=Nc2ccc([N+](=O)[O-])cc21	.	.	.	.	-	.
CCc1ccc(NC(=O)C2CCC(CNC(=O)[C@@H]3Cc4ccccc4CN3)CC2)cc1 (some centres undefined)	-	.	-66	.	-	.
O=C(NCc1cccnc1)c1csc([C@@H]2C[C@H](O)[C@@H](CO)O2)n1	.	.	.	.	-	.
Cc1nc2ccc(NC(=O)C3(C)CCCN(C(C)C)C3)cc2o1 (centres undefined)	.	.	.	.	-	.
O=C(COC(=O)c1cc[n+]([O-])cc1)Nc1cccc(Cl)c1Cl	-	-	-66	-	-	-
C/C(=N\Nc1ncc(Cl)cc1Cl)c1ccc(N2CCOCC2)cc1	-	-	-	-	-	-
CC(C)(C)OC(=O)N1CCCC(C(=O)Nc2ccc(C(=O)NC3CC3)cc2)C1 (centres undefined)	.	.	.	.	-	.
C#CCn1c(=NC(=O)c2ccc(S(=O)(=O)N3CCc4ccccc4C3)cc2)sc2cc(S(N)(=O)=O)ccc21	-	-	-	-	-	61.0
CC(C)CCc1c(O)nc(SCC(=O)N2CCCCCC2)[nH]c1=O	-	.	-74	.	-	.
CCN(C(=O)CSc1nnc(-c2cccc(F)c2)n1N)c1c(N)n(Cc2ccccc2)c(=O)[nH]c1=O	.	.	.	.	-	.
Cc1cccc(C(=O)NC2CCN(C(=O)Nc3ccc(F)cc3)CC2)c1	-	.	-53.9	.	-	.
CC(Sc1nc2ccccc2s1)C(=O)Nc1nnc(C(C)C)s1 (centres undefined)	-	-	-63.1	-	-	-
N#Cc1c(NC(=O)c2cc(C3CC3)on2)sc2c1CCC2	.	.	-	.	-	-
C[C@@H]1COc2cccc(N3CCC[C@@H]3CO)c2S(=O)(=O)N1	.	.	.	.	-	.
Brc1ccc(-c2ccc(/C=N/Nc3nc4ccccc4[nH]3)o2)cc1	-	-	-	-	52	-
COc1cccc(OC)c1C(=O)NCCc1ccccc1	.	.	-	.	-	.
O=C(NCc1ccco1)C(=O)NCC(c1ccco1)N1CCOCC1 (centres undefined)	-	-	-68.9	-	-	-
Cc1ccc(C(=O)Nc2cccc(C(F)(F)F)c2)cc1NC(=O)c1nccnc1N	.	.	-	.	54!	-
O=C1CCCN1CCNC(=S)Nc1ccccc1	-	-	-	-	-	-
Cc1ccc2oc(-c3ccco3)nc2c1	-	-	-	-	-	-
SMILES	HSP90 refold inh	STAT3 inh	HSF1 inh	STAT1 blocker	C8 TRAIL sens	PPC-1+TRAIL kill
NS(=O)(=O)c1ccc(NC(=O)COC(=O)c2ncc(Cl)c(Cl)c2Cl)cc1	.	.	.	.	-	.
COc1ccc(OCCC(=O)Nc2nccs2)cc1	-	-	-	-	-	-
COc1ccc(-c2csc(NC(=O)CSc3nnnn3C)n2)cc1OC	.	.	-	.	-	.
CC(=O)c1sc(NC(=O)C=C(C)C)nc1C	-	-	-	-	-	-
CCCCC1Cc2[nH]c(=S)[nH]c(=O)c2C(c2cccc3ccccc23)O1 (centres undefined)	.	.	.	.	-	.
CN(C)C(=O)C[C@@H]1C=C[C@@H](NC(=O)C2CCC2)[C@@H](CO)O1	.	.	.	.	-	.
CCCCn1c(O)c2n(c1=O)Cc1ccccc1N=C2c1ccc(C)cc1	.	.	.	.	-	.
CC(C)NC(=O)c1onc(CSc2ccc(C(C)C)cc2)c1C(=O)O	-	-	-	-	-	96
O=C(Cn1nc(-c2ccc(Cl)cc2)ccc1=O)NCC1CCCO1 (centres undefined)	-	-	-57	-	-	-
COc1ccc2c(c1OC)C(=O)OC2Nc1nc(-c2ccc(-c3ccccc3)cc2)cs1 (centres undefined)	-	-	-	-	62.5	-
Cc1ccc2ccccc2c1C(O)c1ncc(-c2ccccc2F)[nH]1 (centres undefined)	.	.	.	.	-	.
Cc1cccc(C(=O)Nc2ccc(C(=O)Nc3ccc(O)cc3)cc2)c1	-	.	-	.	68	.
Cc1c(C(=O)N2CCc3ccccc32)oc2ccccc12	-	-	-	-	61	-
CCOC(=O)C1=C(c2ccccc2)NC(=O)NC1c1ccsc1 (centres undefined)	-	.	-51.4	.	-	.
O=c1c(Cl)c(Cl)cnn1-c1ccccc1	-	-	-96.3	-	-	-
COc1ccc(S(=O)(=O)NCC2CCCN(C(=O)C3CCCC3)C2)cc1 (centres undefined)	-	-	-62	-	-	-
O=C(C1CCCCC1)N1C[C@@H](O)[C@H](n2cc(C3CC3)nn2)C[C@@H]1c1ccccc1	.	.	.	.	-	.
CCCCC[C@H](C)N1C[C@H](COCc2ccccc2)Oc2cc(N3CC[C@H](O)C3)ccc2S1(=O)=O	.	.	.	.	-	.
C=CCOc1ccc(/C=C/C(=O)OCC(=O)NCC2CCCCC2)cc1	.	.	-68	.	-	.
O=[N+]([O-])c1cc2c(c([N+](=O)[O-])c1)Nc1ccccc1O2	.	.	.	.	-	.
Brc1ccc2nc(-c3ccco3)c(CC3CCCCC3)n2c1	.	.	.	.	-	.
Cc1cc(C(=O)NNS(=O)(=O)c2ccc(F)cc2)nn1C(C)(C)C	-	.	-71	.	-	-
CCN1CCN(Cc2ccc(NC(=O)c3cc(NC(=O)c4cncc(-c5cccs5)c4)cc(OC)c3)cc2C(F)(F)F)CC1	-	.	-	.	84.7	.
CCc1ccccc1NC(=O)CCS(=O)(=O)c1ccc(OC)cc1	-	.	-79.4	.	-	.
CC(C)(C)OC(=O)N1CCN(C(=O)c2[nH]cnc2C(=O)NCC(=O)OCc2ccccc2)CC1	-	.	-87.9	.	-	.
SMILES	HSP90 refold inh	STAT3 inh	HSF1 inh	STAT1 blocker	C8 TRAIL sens	PPC-1+TRAIL kill
CN(C)c1ccc(/C=N/NC(=O)c2ccc3c(c2)OCCO3)cc1	-	.	-55.3	.	-	.
Cc1cccc(C)c1NC(=O)C1(C)CN(S(C)(=O)=O)CC(=O)N1CCCN1CCOCC1 (centres undefined)	.	.	.	.	-	.
CCOC1=C2[C@@H](CN(S(=O)(=O)c3ccc(C)cc3)[C@H]2c2ccccc2F)[C@H]2C(=O)N(C3CCCCC3)C(=O)[C@H]2C1	.	.	.	.	-	.
CC(=O)Nc1ccc(-c2noc(-c3csc([C@@H]4C[C@H](O)[C@@H](CO)O4)n3)n2)cc1	.	.	.	.	-	.
COc1ccc2[nH]cc(CCNC(=O)/C=C/[C@H]3O[C@@H](n4cnc5c(NC(=O)c6ccccc6)ncnc54)[C@H](O)[C@@H]3O)c2c1	.	.	.	.	-	.
COc1ccc(C2C(C(=O)N3CCOCC3)c3ccccc3C(=O)N2c2ccc(OC)cc2)cc1 (centres undefined)	-	-	-	-	-	-
Cc1cc(=O)[nH]c2nnc(-c3ccc(Cl)cc3)n12	-	.	-	.	68	.

Compound activity from PubChem BioAssay.
